“And” between values parts separate entries of the source, which are not always exact repeats. Equal values may be shown once. Results filed as inconclusive are left out. The source made the active and inactive calls. Unless noted, calls follow the shape of the dose curve; as a rule, active = well fitted curve in the direction sought with a large enough effect; inconclusive = small, poorly fitted or top-dose-only effect, or another doubt; inactive = no such curve, though single readings can be large; an effect the other way counts as inactive or inconclusive.
How the values were obtained:
[1] = Stat Signaling Pathway (AID 446; active = well fitted curve in either direction with a large enough effect, not every such curve was filed as active;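 also: ME-180 cervical cancer cells given 40 pM IL-6 alongside compound; SIE-controlled beta-lactamase reporter measured as 460/530 nm FRET emission ratio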)
Method in brief: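 Reporter line: ME-180 cervical carcinoma, SIE-beta-lactamase. Treatment: compound with 40 pM IL-6, 5 hrs, 37 C, in low-serum OPTI-MEM with 10 mM HEPES pH 7.3. Detection: 460/530 nm fluorescence.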

[2] = biological target: Mitogen-activated protein kinase 10 (Mus musculus) (UniProt Q61831); test: JNK3 AlphaScreen Assay (AID 530; active = well fitted curve in either direction with a large enough effect, not every such curve was filed as active;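 also: kinase came from lysate of stimulated human HepG2 cells; signal reports phosphorylation of biotinylated GST-cJun 1-79 at Ser73 with 10 µM ATP; series mostly up to about 57 µM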)
Method in brief: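 JNK3 came from HepG2 lysates pre-activated with IL-1beta and TNF-alpha and phosphorylated biotinylated GST-cJun (1-79) at 10 uM ATP, pH 7.6, room temperature. Compounds were titrated. AlphaScreen signal used anti-phospho-cJun (Ser73) antibody.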

[3] = biological target: Glucocorticoid receptor (Homo sapiens) (UniProt P04150); test: GR-GFP Redistribution (AID 450;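 active = compounds whose dose series gives a full or clear partial fitted curve of increased nuclear translocation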; also: potency is read from the fitted curve at half-maximal effect); conditions: U2OS GR-GFP nuclear translocation, laser cytometry, 2 h
Sequence of Glucocorticoid receptor (Homo sapiens) (P04150 whole entry, looked up): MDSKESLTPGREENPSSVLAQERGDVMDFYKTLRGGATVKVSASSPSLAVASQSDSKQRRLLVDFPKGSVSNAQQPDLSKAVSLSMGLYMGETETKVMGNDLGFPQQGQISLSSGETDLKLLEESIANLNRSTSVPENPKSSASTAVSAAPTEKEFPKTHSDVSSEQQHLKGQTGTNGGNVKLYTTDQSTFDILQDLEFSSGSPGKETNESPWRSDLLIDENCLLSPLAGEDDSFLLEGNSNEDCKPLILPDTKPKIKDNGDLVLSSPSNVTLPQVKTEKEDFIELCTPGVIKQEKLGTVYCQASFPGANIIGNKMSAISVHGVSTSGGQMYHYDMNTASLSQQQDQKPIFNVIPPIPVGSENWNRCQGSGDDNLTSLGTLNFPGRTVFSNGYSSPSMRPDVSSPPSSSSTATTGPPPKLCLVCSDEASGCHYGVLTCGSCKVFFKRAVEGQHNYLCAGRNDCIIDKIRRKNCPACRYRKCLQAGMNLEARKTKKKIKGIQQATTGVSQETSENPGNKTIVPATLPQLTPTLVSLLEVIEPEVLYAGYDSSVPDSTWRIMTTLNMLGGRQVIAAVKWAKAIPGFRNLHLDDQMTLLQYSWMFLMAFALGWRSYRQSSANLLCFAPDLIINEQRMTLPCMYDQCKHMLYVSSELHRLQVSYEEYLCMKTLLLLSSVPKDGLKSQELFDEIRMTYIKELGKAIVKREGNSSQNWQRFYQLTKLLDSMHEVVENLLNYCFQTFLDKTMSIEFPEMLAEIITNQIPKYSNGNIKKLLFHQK

[4] = Cell Viability - N2a (AID 540);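 also: cells exposed to compound for 40 h at 37 °C; nearly all actives have a fitted effect of over 45% in size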
Method in brief: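 First, 1500 N2a cells per well incubate 5 hr at 37 °C; next, compounds are added and incubated 40 hr at 37 °C; finally CellTiter-Glo is added and luminescence read after 20 min, with AC50 derived by Hill modeling.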

[5] = Cell Viability - NIH 3T3 (AID 541); also: nearly all actives have a fitted effect of over 25% in size; also: potency is read from the fitted curve at half-maximal effect
Method in brief: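 AC50 values reflect concentration-dependent loss of intracellular ATP in NIH 3T3 cells after 40 hr treatment in complete culture medium, quantified by luciferase-based luminescence.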

[6] = Cell Viability - HUV-EC-C (AID 542); also: nearly all actives have a fitted effect of over 35% in size
Method in brief: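 Decrease in cellular ATP, quantified by luciferase luminescence, reflects toxicity in normal human vascular endothelial HUV-EC-C cells given compound for 40 hr in complete culture medium. Values are AC50s from concentration-response curves.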

[7] = Cell Viability - H-4-II-E (AID 543); also: nearly all actives have a fitted effect of over 35% in size; also: potency is read from the fitted curve at half-maximal effect
Method in brief: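 Here, cytotoxicity is measured in the rat hepatoma line H-4-II-E as loss of intracellular ATP after 40 hr compound treatment, detected by luciferase luminescence.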

[8] = Cell Viability - SH-SY5Y (AID 544); also: nearly all actives have a fitted effect of over 55% in size
Method in brief: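 Cytotoxicity is scored as a concentration-dependent fall in intracellular ATP in human SH-SY5Y cells treated 40 hr in complete culture medium. Potency is expressed as AC50 from a Hill equation fit.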

[9] = Cell Viability - Renal Proximal Tubule (AID 545); also: nearly all actives have a fitted effect of over 40% in size
Method in brief: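 In this qHTS format, normal rat kidney-derived proximal tubule cells in complete culture medium receive compound titrations, then sit 40 hours at 37 °C before luciferase-based ATP quantitation; potency is reported as AC50 from concentration-response curves.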

[10] = Cell Viability - Mesenchymal (AID 546);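 also: cells exposed to compound for 40 hours before reading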
Method in brief: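 Normal human renal glomerulus-derived kidney mesenchymal cells, 1000 per well in complete medium, were treated with compounds for 40 hr at 37 °C. Viability was read as intracellular ATP by CellTiter-Glo luminescence; AC50 values came from Hill-equation fits of qHTS concentration-response data.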

[11] = Cellular Toxicity (caspase-3) HepG2 (AID 654);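 also: cells exposed to compound for 16 hours before reading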
Method in brief: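 qHTS, HepG2, 1500 cells/well, complete medium; cpd 16 h 37 °C; Caspase-Glo 3/7, 20 min RT; lum. Norm: DMSO vs 100 uM tamoxifen; AC50 Hill fit.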

[12] = Cellular Toxicity (caspase-3) Jurkat (AID 655);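 also: cells exposed to compound for 16 h at 37 °C before reading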
Method in brief: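 qHTS in human Jurkat T-cell leukemia line: 16 hr compound treatment at 37 °C, caspase-3/7 activity measured by Caspase-Glo luminescence. AC50 derived from Hill equation.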

[13] = Cellular Toxicity (caspase-3) HUV-EC-C (AID 656)
Method in brief: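 Concentration-dependent caspase 3/7 induction was assessed in HUV-EC-C cells exposed for 16 hours. Data scaled between DMSO and tamoxifen (100 uM) controls.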

[14] = Cellular Toxicity (caspase-3) SHSY5Y (AID 657);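 also: cells exposed to compound for 16 hours at 37 °C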
Method in brief: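 Readout: caspase-cleaved peptide-aminoluciferin substrate driving luciferase light in SH-SY5Y neuroblastoma cells after 16 h treatment. Response normalized to DMSO and 10 uM staurosporine controls.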

[15] = Cellular Toxicity (caspase-3) BJ (AID 658)
Method in brief: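 Luminescent aminoluciferin-substrate cleavage reports caspase 3/7 activity in normal human BJ fibroblasts after 16 hr compound exposure at 37 °C. Normalized to DMSO (basal) and 10 uM staurosporine (100%); AC50 from Hill fit of concentration-response.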

[16] = Cellular Toxicity (caspase-3) MRC-5 (AID 659);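 also: cells exposed to compound for 16 h at 37 °C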
Method in brief: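 Luminescence from caspase-cleaved aminoluciferin substrate (Caspase-Glo 3/7, 1 hr RT) reports caspase 3/7 activity in MRC-5 lung fibroblasts after 16 hr compound exposure. Normalized to DMSO basal and 10 uM staurosporine as 100%; AC50 from Hill fits.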

[17] = Cellular Toxicity (caspase-3) Mesangial (AID 660);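 also: combined caspase 3 and 7 activity read by Caspase-Glo luminescence; cells exposed to compound for 16 h before the caspase read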
Method in brief: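 Concentration-response qHTS: compound-induced rise in caspase 3/7 luminescence in human mesangial cells after 16 h, normalized to DMSO and 100 uM tamoxifen controls.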

[18] = Cellular Toxicity (caspase-3) SK-N-SH (AID 661)
Method in brief: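 Caspase 3/7 activation is measured as a luminescence increase from aminoluciferin released by substrate cleavage in SK-N-SH cells after 16 hr compound treatment; values are AC50 from concentration-response curves.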

[19] = Cellular Toxicity (caspase-3) H-4-II-E (AID 663);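 also: cells exposed to compound for 16 hr before readout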
Method in brief: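 Luminescence from caspase-cleaved aminoluciferin substrate, read 20 min after reagent addition, reports caspase 3/7 activation in rat H-4-II-E cells after 16 hr compound exposure. Normalized to DMSO (basal) and 100 uM tamoxifen (100%); AC50 from Hill fits.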

[20] = Cellular Toxicity (caspase-3) Hek293 (AID 664);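 also: cells exposed to compound for 16 h at 37 °C before readout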
Method in brief: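 Activation of caspase-3/7 is measured as increased luminescence from cleaved peptide-aminoluciferin substrate in HEK293 cells treated 16 hours at 37 °C. AC50 values come from Hill-equation fits of concentration-response data.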

Measured: Potency

CNC[C@H](O)c1cccc(O)c1
inactive: [1] | [2]

Cc1cc2c(C(C)C)c(O)c(O)c(C=O)c2c(O)c1-c1c(C)cc2c(C(C)C)c(O)c(O)c(C=O)c2c1O
inactive: [3] > 20.6 µM and > 46 µM

NC(=O)c1cnccn1
inactive: [1] | [3] > 46 µM | [2] | [4] | [5] | [6] | [7] | [8] | [9] | [10] | [11] | [12] | [13] | [14] | [15] | [16] | [17] | [18] | [19] | [20]

CCCC(CCC)C(=O)O
inactive: [1] | [3] > 46 µM | [2] | [4] | [5] | [6] | [8] | [9] | [10] | [11] | [12] | [13] | [14] | [15] | [16] | [17] | [18] | [20]

O=c1n(CCCN2CCN(c3cccc(Cl)c3)CC2)nc2ccccn12
inactive: [1] | [2]

NC(N)=NC(=O)c1nc(Cl)c(N)nc1N
inactive: [1] | [3] > 46 µM and > 20.6 µM | [2] | [4] | [5] | [6] | [9] | [10] | [11] | [12] | [13] | [14] | [15] | [16] | [17] | [18] | [19] | [20]

Cc1ccc2c(c1)C(=O)[C@@]1(O)CCN(c3ccccc3)C1=N2
inactive: [3] > 46 µM | [2]

Cn1cnc([N+](=O)[O-])c1Sc1ncnc2nc[nH]c12
inactive: [1] | [3] > 46 µM and > 20.6 µM | [2] | [6] | [11] | [12] | [13] | [14] | [15] | [16] | [17] | [18] | [19] | [20]
active: [5] 3.98 µM | [7] 0.631 µM

NC(=O)c1ccc(-c2nc(-c3ccc4c(c3)OCO4)c(-c3ccccn3)[nH]2)cc1
inactive: [3] > 46 µM | [2]

Cc1[nH]c(=O)c(C#N)cc1-c1ccncc1
inactive: [1] | [2]

CCOC(=O)N1CCC(=C2c3ccc(Cl)cc3CCc3cccnc32)CC1
inactive: [3] > 46 µM and > 20.6 µM | [2]

CC(C)C[C@H](NC(=O)[C@@H](O)[C@H](N)Cc1ccccc1)C(=O)O
inactive: [3] > 46 µM | [2]

CCN(c1ccccc1)c1cc(NC)[n+](C)c(C)n1
inactive: [3] > 46 µM | [2]

NS(=O)(=O)c1cc2c(cc1Cl)NC=NS2(=O)=O
inactive: [1] | [2] | [4] | [5] | [6] | [7] | [8] | [9] | [10] | [11] | [12] | [13] | [14] | [15] | [16] | [17] | [18] | [19] | [20]
